Bioassay records as filed in PubChem.
uPA surface inh: qHTS for Inhibitors of Cell Surface uPA Generation | cell surface uPA generation assay, qHTS | Potency, µM (series often up to 38.3 µM), inactives show at the top dose activity change, negative = inhibition, usual class: inhibitors | 330,000 compounds, 0.31% hits; active = well fitted inhibition curve with a large enough effect; inconclusive = small, poorly fitted or top-dose-only effect; inactive = no such curve, though single readings can be large or run the other way; tested in mouse RAW 264.7 cells; note: potency is the fitted concentration of half-maximal effect; nearly all actives have a fitted effect of over 55% in size
DT40 TDP1 no CPT: qHTS for Inhibitors of human tyrosyl-DNA phosphodiesterase 1 (TDP1): qHTS in cells in absence of CPT; 420,000 compounds, 15% hits; DT40 Tdp1-/- hTDP1 cells, no CPT, ATP luminescence, 48 h; AID 686978, 2013; Potency, µM (doses to about 46.2 µM), inactives show at the highest dose activity change, negative = growth inhibition, hits mostly inhibitors; note: potency is the fitted concentration of half-maximal effect; nearly all actives have a fitted effect of over 55% in size
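Compound effects on proliferation are scored in DT40 Tdp1-/-;hTDP1 cells in the absence of CPT. ATP levels (CellTiter-Glo luminescence) are recorded after a ≥48 hr, 37 °C incubation.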
IL-1B inflam inh: qHTS for Inhibitors of Inflammasome Signaling: IL-1-beta AlphaLISA Primary Screen | THP-1 LPS/ATP IL-1B secretion, AlphaLISA, 16 h; stronger effect = lower value | activity change, % at 57.5 µM | 360,000 compounds, 4.7% hits; in the data active = activity change below about -50%; inconclusive = mostly about -30% to -49%
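Secreted IL-1B measured by AlphaLISA bead assay after 16 h compound exposure of THP-1 cells; compounds (final up to 57.5 uM) added 1 h before LPS (250 ng/mL) and ATP (1.25 mM) stimulation; lower signal means less secretion.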
HT1080-NT tox: qHTS for induction of synthetic lethality in tumor cells producing 2HG: qHTS for the HT-1080-NT fibrosarcoma cell line; HT-1080-NT fibrosarcoma viability, CellTiter-Glo ATP luminescence, 48 h; 360,000 compounds, 1.6% hits; Potency, µM (doses to about 46.1 µM), for inactives: at the top dose activity, negative = less viability, usual class: cytotoxic;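 note: NT is the 2HG producing partner of a matched IDH1 knockdown line; potency is the fitted concentration of half-maximal effect; 0% = DMSO-treated cells and -100% = media-only wells without cells; nearly all actives have a fitted effect of over 55% in size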
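Toxicity toward the 2HG-producing NT line was scored as %Activity, normalised to DMSO and no-cell wells, from CellTiter-Glo luminescence after 48 hours' treatment.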
TDP1 cell CPT: qHTS for Inhibitors of human tyrosyl-DNA phosphodiesterase 1 (TDP1): qHTS in cells in presence of CPT. 420,000 compounds, 12% hits. Potency, µM (titrated, usually from 46.2 µM), without a hit: at the top dose activity change, negative = growth inhibition, hits mostly inhibitors. chicken DT40 Tdp1-/-;hTDP1 cells + 20 nM CPT, ATP luminescence, 48 h; note: potency is the fitted concentration of half-maximal effect; nearly all actives have a fitted effect of over 55% in size
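Cell growth measured by CellTiter-Glo luminescence after a minimum 48 h, 37 C compound exposure with 20 nM CPT in Tdp1-knockout DT40 cells stably expressing hTDP1, seeded 400/well; qHTS titration format.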
HT1080 IDH1KD tx: qHTS for induction of synthetic lethality in tumor cells producing 2HG: qHTS for the HT-1080-IDH1KD cell line. 360,000 compounds, 2% hits. Potency, µM (highest dose often 46.1 µM), without a hit: at the highest dose activity, negative = toxicity, hits mostly cytotoxic. HT-1080 IDH1 knockdown viability, ATP luminescence, 48 h;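 note: potency is the fitted concentration of half-maximal effect; 0% = DMSO wells and -100% = cell-free medium wells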
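After a 2 h attachment period, IDH1KD HT-1080 cells took pin-transferred compound for 48 h at 37 °C; ATP-based luminescence after 10 min room-temperature reagent incubation reported viability.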
* marks the source's active call; other numbers are inactive results; ? = inconclusive; nt = no result given; [ ] = another dose, or the depositor's remark. An excerpt weighted towards active compounds, which were near 19% of everything screened. Unless noted, calls come from the whole dose curve; as a rule, active = well fitted curve in the direction sought with a large enough effect; inconclusive = small, poorly fitted or top-dose-only effect, or another doubt; inactive = no such curve, though single readings can be large; an effect the other way counts as inactive or inconclusive. Unless noted, % is set by controls: 0 for no effect and ±100 for the full control effect.

SMILES | uPA surface inh | DT40 TDP1 no CPT | IL-1B inflam inh | HT1080-NT tox | TDP1 cell CPT | HT1080 IDH1KD tx
N#CC1=C(N)Oc2n[nH]c(-c3cccs3)c2C1C1C=CCCC1 (stereo not drawn) | -2% | -20% | -94* | -16% | -16% | 3%
Nc1ncc(S(=O)(=O)NCc2cccc(Cl)c2)cn1 | nt | -21% | nt | nt | -23% | nt
CC(C)c1ccc(CC(=O)N2CCC2(C)C(=O)NCCC#N)cc1 (stereo not drawn) | nt | -25% | 0 | 12% | -34% | 5%
COCc1c(C(=O)N2CC3CCC2C3)cnn1-c1nccc(-c2ccccc2OC)n1 (stereo not drawn) | nt | -18% | nt | nt | 4%[9.04 µM] | nt
COc1ccnc(Oc2ccccc2)c1C(N)=O | -3% | -17% | -4 | 8% | -1% | 14%
Cc1ccc(N/N=C(\C#N)C(N)=S)cc1C | -20% | 18µM* | -9 | -25% | 10µM* | -2%
O=[N+]([O-])c1cc2oc3c(c2c(C=NCc2ccccc2)c1O)CCCC3 | 0% | 15µM* | 3 | -1% | 8.2µM* | -1%
Cc1cc(C)n(-c2nc3ccccc3nc2N2CCN(S(=O)(=O)c3ccc(F)c(C)c3)CC2)n1 | 5% | ? | 1 | -4% | 23µM* | 0%
CC1CN(C(=O)N2CCC(C(=O)NCc3ccco3)CC2)c2ccccc2O1 (stereo not drawn) | nt | -19% | nt | nt | 5% | nt
Cc1cc(NC(=O)C(C)(C)Oc2ccc(Cl)cc2)cc(-c2nc3ncccc3o2)c1O | nt | 3% | nt | nt | 8% | nt
O=C(NCC(NS(=O)(=O)OCC(Cl)(Cl)Cl)c1ccccc1)C(F)(F)F (stereo not drawn) | 12% | ? | 36 | -3% | ? | -4%
COc1ccc(C2(CNC(=O)Cc3ccccc3)CCCC2)cc1OC | -3% | 13µM* | 4 | 1% | ? | 2%[9.24 µM]
COc1ccccc1CC(=O)Nc1cc(OC)c(NC(=O)c2ccccc2)cc1OC | 2% | 13µM* | -21 | -2% | -59% | -19%
CSc1c(CN2CCN(C)CC2)c2ccccc2n1C | -1% | -21% | 16 | 1% | 0% | 5%
COC(=O)c1ccc2nc(-c3cccc(Cl)c3)c(Cc3cccc(F)c3)n2c1 | nt | 9.2µM* | 0 | 7% | 16µM* | 2%
COc1ccc(-n2cc3c(c2-c2cccc(Br)c2)c(=O)n(C)c(=O)n3C)cc1OC | nt | 13µM* | nt | nt | 21µM* | nt
COc1ccc2cc(C(c3nnnn3C3CCCC3)N3CCc4ccccc4C3)c(=O)[nH]c2c1 (stereo not drawn) | -1% | 18µM* | -28 | -24% | ? | -2%
Cc1ccc(NC(=O)CSc2nc(=O)n(CCN(C)C)c3c2CCCC3)cc1Cl | -11% | ? | -87* | -18% | ? | ?
CCN(CC(=O)Nc1ccccc1OC)C(=O)c1cc(S(=O)(=O)N2CCCCCC2)ccc1OC | -3% | 12µM* | -25 | 14% | 16µM* | 9%
CCCS(=O)(=O)NC(=O)C1(C)CCN(C(=O)c2ccc(C#N)cc2)C1 (stereo not drawn) | nt | -14% | 5 | 29% | 1% | 12%
Cc1cscc1-c1nc(NCC2CC2)nc2ccsc12 | nt | ? | 48 | 15% | ? | -3%
O=C(Nc1cccc(-c2csc(Nc3cccc(C(F)(F)F)c3)n2)c1)c1cc([N+](=O)[O-])cc(C(F)(F)F)c1 | ? | 5.8µM* | 4 | -2% | 7.3µM* | -5%
CCOc1ccc(NC(=O)CN(C)C(=O)c2cccc(S(=O)(=O)N3CCN(C)CC3)c2)cc1OCC | 22% | 12% | 9 | 4% | 2% | 9%
O=C(Nc1nnc(SCc2ccc(F)cc2)s1)C1Cc2ccccc2CN1C(=O)c1ccco1 (stereo not drawn) | -3% | ? | -78* | -6% | -19% | -14%
